Abs 340nm – compound light absorbance at 340 nm, profiling panel, artefact control, biochemical, MLSMR library, data from PS, PMK, MK assays; compound absorbance at 340 nm, fold over control; fold change at 10 µM; 65,000 tested, under 10 active;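 active = at 10 µM dose, initial 340 nm absorbance at least 2 fold that of control wells; inactive = change under 2 fold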;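 note: initial absorbance extrapolated from kinetic A340 decline of NADH oxidation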
Fluor 339 460 – intrinsic fluorescence of library compounds, ex339/em460 – biochemical, MLSMR library, data from DPM-DC assay, artefact control, profiling panel; 65,000 tested, 5.5% active; fluorescence fold increase at 10 µM; compound autofluorescence, ex339/em460 nm, NADH buffer; active compounds read high; 1 = no-compound wells, NADH background; AID 709, 2007;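 active = at 10 µM, mean starting fluorescence two-fold or more over control wells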;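 note: signal is the first read of a kinetic run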
M1 agonist – M1 muscarinic receptor agonists, primary screen, CHO-M1 cells, Fluo-4 calcium, agonist mode; Muscarinic acetylcholine receptor M1; Fluo-4 calcium fluorescence; active compounds read high; B-score at 10 µM; 64,000 tested, 3% active; AID 626, 2007;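 active = fluorescence rise, raw or as B-score row- and column-corrected plate score, outside the 99.7% band of its plate's samples, either direction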
BAP1 block – inhibitors of BAP1 deubiquitinase, primary screen, biochemical, Ub-AMC fluorescence, kinetic; recombinant BAP1, Ub-AMC hydrolysis fluorescence kinetic; active compounds read low; calls only at 20 µM; 72,000 tested, 0.48% active; AID 436, 2006;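 active = activity remaining at or below 50% of control, provided the compound also passes the data quality filters; inactive = the rest, including low values that fail the filters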
M1 antag – antagonists of rat M1 muscarinic receptor; B-score at 10 µM; AID 628, 2007; CHO-M1 cells, Fluo-4 calcium, ACh EC80 antagonist mode; active compounds read low; 64,000 tested, 3.4% active;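 active = calcium fluorescence response, raw or row-and-column corrected B-score, differing from the plate sample mean either way at a set confidence level, mostly lower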
Target sequence (P08482 whole entry, looked up): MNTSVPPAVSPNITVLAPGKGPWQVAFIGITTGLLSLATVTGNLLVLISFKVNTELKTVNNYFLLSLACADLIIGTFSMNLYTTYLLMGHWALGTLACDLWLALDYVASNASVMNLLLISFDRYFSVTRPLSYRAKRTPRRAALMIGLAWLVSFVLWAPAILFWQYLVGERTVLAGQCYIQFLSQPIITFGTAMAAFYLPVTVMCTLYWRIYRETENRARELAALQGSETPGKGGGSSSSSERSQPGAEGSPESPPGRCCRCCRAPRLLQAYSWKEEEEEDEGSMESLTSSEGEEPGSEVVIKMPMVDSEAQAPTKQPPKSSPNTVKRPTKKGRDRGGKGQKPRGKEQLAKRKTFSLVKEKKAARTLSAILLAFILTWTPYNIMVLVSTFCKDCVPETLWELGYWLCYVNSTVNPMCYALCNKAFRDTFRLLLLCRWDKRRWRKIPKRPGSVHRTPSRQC
WNV NS2B-NS3 inh – inhibitors of WNV NS2B-NS3 protease, primary screen, biochemical, fluorogenic substrate. 65,000 tested, 0.18% active. z-score (no concentration beside the values). Genome polyprotein (West Nile virus), P06935. fluorogenic substrate Ex360/Em465; active compounds read low; in the data active = z-score below about -3
BAP1 inh conf – BAP1 deubiquitinase inhibitors, hit retest, confirmation, orthogonal assay, biochemical, Ub-ethyl ester substrate, HPLC readout; shares compounds with BAP1 block; purified BAP1, Ub-ethyl ester hydrolysis; active compounds read low; % of control activity, % at 20 µM; 310 tested, 8% active;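 active = percent of control activity at or below 60%; inconclusive = HPLC trace unusable from injection failure or solvent front hiding peaks; inactive = the rest, plus ubiquitin peak ratio over a set limit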
M1 agonist conf – rat M1 muscarinic receptor agonists, confirmation, CHO-M1 cells, Fluo-4 calcium, duplicate retest. shares compounds with M1 agonist. Fluo-4 calcium fluorescence, agonist mode; actives lie on both sides. fluorescence change (max-min) at 10 µM. 1,700 tested, 19% active. AID 1488, 2009;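 active = fluorescence change differs from the solvent-only DMSO control mean at a set confidence level in both duplicate runs; inconclusive = differs from solvent-only control mean in just one of two runs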;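 note: an EC20 dose of acetylcholine follows compound addition during the same imaging run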
M4 agonist ctr – agonist activity at rat M4 receptor, confirmation, counter-screen for M1 allosteric modulator project, cell-based, agonist mode; fluorescence change (max-min) at 10 µM; 1,700 tested, 9% active; CHO M4/Gqi5 cells, Fluo-4 calcium fluorescence; actives lie on both sides; shares compounds with M1 agonist;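 active = fluorescence change differing from the plate's solvent-only control wells at 99.7% confidence in both duplicates, whether higher or lower; inconclusive = differs from solvent controls in only one of two duplicates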
M1 antag confirm – rat M1 muscarinic receptor antagonists, confirmation, CHO cells, Fluo-4 calcium, duplicate; ACh EC80 antagonism; active compounds read low; shares compounds with M1 antag; 1,700 tested, 43% active; calcium response (max-min fluorescence) at 10 µM;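 active = calcium response below the same-plate mean of wells given acetylcholine alone at its 80%-effect dose, minus 3 SD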
mGluR4 antag – human mGluR4 response to M1 antagonist hits, M1 allosteric modulator project, cell-based, antagonist mode, secondary assay 1. shares compounds with M1 antag. CHO-mGluR4 calcium flux, Fluo-4 fluorescence, glutamate EC80; active compounds read low. fluorescence response (max-min) at 10 µM. 1,700 tested, 0.9% active. AID 678, 2007;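 active = fluorescence response below the plate's average for near-maximal glutamate wells, less 3 SD of those wells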;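 note: raw unnormalized fluorescence span taken in the window right after glutamate addition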
Numbers stand for hits. In the library only some 9.7% were active in any assay of this set; here they are far more common.

Screening CCn1c(SCc2ccccc2)nnc1-c1ccc(S(=O)(=O)N2CCCCC2)cc1 returned Abs 340nm inactive, Fluor 339 460 inactive, M1 agonist inactive, BAP1 block inactive, M1 antag -2, WNV NS2B-NS3 inh inactive, M1 antag confirm inactive and mGluR4 antag inactive.
`CN1CCc2c(sc3ncn4nc(-c5ccccc5O)nc4c23)C1` gave Abs 340nm inactive, Fluor 339 460 inactive, M1 agonist inactive, BAP1 block inactive, M1 antag -3.7, WNV NS2B-NS3 inh inactive, M1 antag confirm 353 and mGluR4 antag inactive.
For C=CCc1ccccc1OCCCCN1CCCC1 the results were Abs 340nm inactive, Fluor 339 460 inactive, M1 agonist inactive, BAP1 block inactive, M1 antag -3.4, WNV NS2B-NS3 inh inactive, M1 antag confirm 367 and mGluR4 antag inactive.
`CCCn1c2c(c(O)c(C(=O)Nc3ncccc3C)c1=O)CCCC2` gave Abs 340nm inactive, Fluor 339 460 inactive, M1 agonist inactive, BAP1 block active, M1 antag -2.3, WNV NS2B-NS3 inh inactive, BAP1 inh conf inactive, M1 antag confirm 421 and mGluR4 antag inactive.
For O=C1C(=O)N(Cc2cccnc2)C(c2ccc(Br)cc2)/C1=C(\O)c1ccccc1 (stereo not given) the results were BAP1 block inactive.
COc1ccc(S(=O)(=O)Nc2ccccc2C(=O)NCc2ccco2)cc1 was read as Abs 340nm inactive, Fluor 339 460 3.6, M1 agonist 3.9, BAP1 block active, M1 antag inactive, WNV NS2B-NS3 inh inactive, BAP1 inh conf inactive, M1 agonist conf inactive and M4 agonist ctr inactive.
CC1CCC(NC(=O)c2cc3c(=O)n(C)c4ccccc4c3n2C)CC1 (stereo not given) was read as Abs 340nm inactive, Fluor 339 460 inactive, M1 agonist 3.7, BAP1 block inactive, M1 antag inactive, WNV NS2B-NS3 inh inactive, M1 agonist conf inactive and M4 agonist ctr inactive.
`O=S(=O)(c1ccccc1)c1nc(-c2ccco2)oc1NCc1cccnc1` gave Abs 340nm inactive, Fluor 339 460 inactive, M1 agonist inactive, BAP1 block inactive, M1 antag inactive and WNV NS2B-NS3 inh inactive.
For CC(=O)N1CCN(c2ccccc2NC(=O)COc2cc(C)ccc2C(C)C)CC1 the results were Abs 340nm inactive, Fluor 339 460 inactive, M1 agonist 4.3, BAP1 block active, M1 antag inactive, WNV NS2B-NS3 inh inactive, BAP1 inh conf inconclusive, M1 agonist conf -26 and M4 agonist ctr inactive.
COc1ccccc1OCC(O)Cn1c(Br)nc2c1c(=O)[nH]c(=O)n2C (stereo not given) was read as Abs 340nm inactive, Fluor 339 460 inactive, M1 agonist 4, BAP1 block inactive, M1 antag inactive, WNV NS2B-NS3 inh inactive, M1 agonist conf inactive and M4 agonist ctr inactive.
O=C1CC(c2cccc([N+](=O)[O-])c2)Sc2nc3ccccc3n21 (stereo not given) was read as BAP1 block inactive.
Screening COc1ccc2c(C=Nc3c(C)n(C)n(-c4ccccc4)c3=O)c(O)n(Cc3ccco3)c(=O)c2c1 returned Abs 340nm inactive, Fluor 339 460 inactive, M1 agonist 9.5, BAP1 block active, M1 antag -2.2, WNV NS2B-NS3 inh inactive, BAP1 inh conf inactive, M1 agonist conf inactive and M4 agonist ctr inactive.
`c1coc(-c2nc3c4c5c(sc4ncn3n2)CCCC5)c1` gave Abs 340nm inactive, Fluor 339 460 inactive, M1 agonist inactive, BAP1 block inactive, M1 antag inactive and WNV NS2B-NS3 inh inactive.
`O=C1CSC(c2cccc([N+](=O)[O-])c2)N1c1ccc(Oc2ccc(Cl)cc2)cc1` (stereo not given) gave BAP1 block inactive.
COc1ccccc1NS(=O)(=O)c1ccc(C(=O)OCC(=O)NCc2ccco2)cc1 was read as Abs 340nm inactive, Fluor 339 460 inactive, M1 agonist inactive, BAP1 block inactive, M1 antag inactive and WNV NS2B-NS3 inh inactive.
Screening COc1ccccc1N1CCN(C(=O)CCCC2=NS(=O)(=O)c3ccccc3N2)CC1 returned Abs 340nm inactive, Fluor 339 460 inactive, M1 agonist 3.2, BAP1 block inactive, M1 antag inactive, WNV NS2B-NS3 inh inactive, M1 agonist conf -22 and M4 agonist ctr inactive.
For COc1ccc2c(c1)[nH]c1c(N3CCN(Cc4ccc5c(c4)OCO5)CC3)ncnc12 the results were Abs 340nm inactive, Fluor 339 460 inactive, M1 agonist inactive, M1 antag inactive and WNV NS2B-NS3 inh inactive.
COc1ccccc1N1CCN(C(=O)CSc2nc(-c3ccco3)cc(C(F)(F)F)n2)CC1 was read as Abs 340nm inactive, Fluor 339 460 inactive, M1 agonist 7.5, BAP1 block active, M1 antag inactive, WNV NS2B-NS3 inh inactive, BAP1 inh conf inactive, M1 agonist conf inactive and M4 agonist ctr inactive.
O=c1cc(-c2ccccc2)c2ccc(Oc3ccc(C(F)(F)F)cc3[N+](=O)[O-])cc2o1 was read as BAP1 block inactive.
`O=c1c2ccccc2nc2n1CCCS2` gave Abs 340nm inactive, Fluor 339 460 inactive, M1 agonist inactive, BAP1 block inactive, M1 antag inactive and WNV NS2B-NS3 inh inactive.
For COc1ccc(NC(=O)C2Cc3ccccc3CN2C(=O)c2ccccc2)cn1 (stereo not given) the results were Abs 340nm inactive, Fluor 339 460 inactive, M1 agonist 16, BAP1 block inactive, M1 antag inactive, WNV NS2B-NS3 inh inactive, M1 agonist conf inconclusive and M4 agonist ctr inconclusive.
